Giardia FBPA inh: inhibitors of Giardia lamblia fructose-1,6-bisphosphate aldolase; purified Giardia FBPA; Potency, µM (series often up to 59.6 µM), inactives show top-dose activity, negative = inhibition, hits mostly inhibitors; 290,000 tested, 0.71% active; further: potency means the concentration at half of the fitted maximal effect; nearly all actives have a fitted effect of over 55% in size
Target sequence (A8B2U2 whole entry, looked up): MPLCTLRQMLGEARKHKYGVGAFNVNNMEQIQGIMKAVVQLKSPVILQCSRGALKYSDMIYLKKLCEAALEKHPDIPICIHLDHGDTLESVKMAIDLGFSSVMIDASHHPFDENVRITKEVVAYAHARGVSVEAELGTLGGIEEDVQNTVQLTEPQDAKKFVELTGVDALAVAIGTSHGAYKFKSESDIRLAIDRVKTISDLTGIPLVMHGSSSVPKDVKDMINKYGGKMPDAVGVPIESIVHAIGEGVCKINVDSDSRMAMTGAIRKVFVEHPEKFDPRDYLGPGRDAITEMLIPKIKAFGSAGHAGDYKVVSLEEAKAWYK
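Giardia FBPA (40 nM reagent) was preincubated 10 min at RT with compound (up to 57.5 uM final), then substrate plus GAPDH/TPI/NAD/arsenate coupling system with diaphorase/resazurin was added; resorufin fluorescence (525/598 nm) was read after 20 min.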
HCMV antiviral: blocks human cytomegalovirus replication | activity change, negative = inhibition, % at 57.5 µM | AID 1259415 | 410,000 tested, 4.5% active | HFF cells, HCMV-luciferase reporter, 72 h; hits give low values; in the data active means activity change below about -60%; inconclusive means no clear call, values can overlap the other calls; inactive means above about -39%
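Steps: HFFs plated, 16 h 37C; compounds added; HCMV-luciferase added to MOI 1 PFU/cell; 72 h 37C; OneGlo reagent, 5 min room temperature; luminescence read, normalized to controls.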
FMDV inh: antivirals against foot and mouth disease virus. FMDV antiviral cell-based qHTS. 410,000 tested, 1.2% active. Potency, µM (highest dose often 57.9 µM), without a hit: at the highest dose activity change, negative = inhibition, actives largely listed as inhibitors; calls by dose curve; tested in HEK293T cells; further: read-out not given here; potency means the concentration at half of the fitted maximal effect; nearly all actives have a fitted effect of over 45% in size
VACV Venus inh: vaccinia inhibition (Venus reporter). 330,000 tested, 0.46% active. Potency, µM (top dose mostly 36.5 µM), inactives show at the top dose activity change, negative = inhibition, hits mostly inhibitors. Vaccinia virus Venus reporter expression, fluorescence; calls by dose curve; tested in A549 cells; further: potency means the concentration at half of the fitted maximal effect; nearly all actives have a fitted effect of over 30% in size
Vaccinia mCherry: vaccinia inhibition (mCherry reporter); Vaccinia virus mCherry reporter infection, fluorescence; Potency, µM (series often up to 36.5 µM), for the others: at the top dose activity change, negative = inhibition, hits mostly inhibitors; 310,000 tested, 0.63% active; AID 720579; calls by dose curve; tested in A549 cells; further: potency means the concentration at half of the fitted maximal effect; nearly all actives have a fitted effect of over 35% in size
HCV inh: inhibitors of hepatitis C virus infection | 340,000 tested, 3.4% active | AID 651820 | Potency, µM (series often up to 41.8 µM), for inactives: top-dose activity change, negative = inhibition, usual class: inhibitors | Huh7.5.1 HCVcc-Cre infection, luciferase reporter, 44 h; further: potency means the concentration at half of the fitted maximal effect
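HCVcc-Cre virus at an moi near 0.5 was added right after compound to cells cultured 4 h from seeding (1,000 cells/well). Luciferase activity was determined 44 h later, 15 min after substrate addition at RT.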
An asterisk follows results filed as active; i = inactive; ? = inconclusive; . = no result given; [ ] = another dose, or the depositor's remark. An excerpt weighted towards active compounds, which were near 7.5% of everything screened. Unless noted, the call rests on the fitted dose curve; in most records, active means well fitted curve in the direction sought with a large enough effect; inconclusive means small, poorly fitted or top-dose-only effect, or another doubt; inactive means no such curve, though single readings can be large; an effect the other way counts as inactive or inconclusive. On the % scale 0 is the no-effect control and ±100 the full control effect.

SMILES	Giardia FBPA inh	HCMV antiviral	FMDV inh	VACV Venus inh	Vaccinia mCherry	HCV inh
COC(=O)c1ccccc1S(=O)(=O)N1CCCC(c2nc3c(nnn3Cc3ccc(C)cc3)c(=O)[nH]2)C1 (stereo not given)	2%	-78*	-22%	-8%	-23%	17%
CCc1ccc2nc(Nc3ccc(OC)cc3OC)c(C#N)cc2c1	-4%	-7	13%	-23%	-14%	3.5µM*
O=C(CN1C(=O)c2ccc(Br)cc2C1=O)NCC1CCCO1 (stereo not given)	6%	-2	-21%	.	.	16%
CN(Cc1ccccc1)C(=O)CSc1nc2ccccc2c(=O)n1Cc1ccco1	-1%	-80*	.	-2%	?	?
CCc1nc(Sc2nnnn2-c2ccccc2)c2c3c(sc2n1)CCCC3	7%	-17	?	-2%	1%	?
CC1CCN(C(=O)c2ccc(Br)c(S(=O)(=O)N3CCOCC3)c2)CC1	-3%	-31	0%	-2%	-8%	4%
COc1ccc(CCN2C(=O)CSC2=Nc2ccc(C)cc2C)cc1OC	-5%	-9	13µM*	-2%	i	?
COc1cc(Cl)cc2c1Sc1ccccc1/C2=C/CCN(C)C	9%	.	-15%	?	-29%	4.5µM*
Cc1ccc(Nc2nc3nonc3nc2Nc2cccc(C(F)(F)F)c2)cc1Cl	.	-100*	?	3.5µM*	3.5µM*	.
COc1cc(OC)cc(-c2cc3nc(C)c(CCC(=O)Nc4ccc(F)c(Cl)c4)c(C)n3n2)c1	.	-62*	32µM*	-15%	-20%	.
Cc1cc(C)cc(OCC(=O)Nc2cccc3cccnc23)c1	.	12	-18%	6%	6%	.
Cc1cc2c(n1-c1ccc(C(=O)NCC(C)c3ccccc3)cc1)CCCC2 (stereo not given)	.	-61*	18%	-17%	-3%	.
O=C(C[n+]1cccc2cccc(O)c21)c1ccc(F)cc1	.	.	.	-6%	-12%	.
CCc1nc2nc(C)c(NS(=O)(=O)c3ccc(C)cc3)c(=O)n2[nH]1	.	5	-2%	-4%	-7%	.
Cc1ccc(NC(=O)CN2C(=O)COc3ccc(S(=O)(=O)N4CCCCCC4)cc32)cc1Cl	.	-84*	-19%	-15%	-26%	.
O=C(Nc1ccccc1)Nc1ccc2snnc2c1	-5%	11	20%	-19%	-2%	11µM*
O=c1c2cnn(-c3ccccc3)c2nc(-c2cccs2)n1-c1cccc(Cl)c1	27%	-76*	?	-24%	i	?
COc1ccc([N+](=O)[O-])cc1NC(=O)c1cccs1	2%	?	-2%	-6%	-3%	11µM*
CNC(=O)N(O)C1N(NC(=O)Nc2ccccc2)C(=S)SC1(C)C (stereo not given)	.	1	-7%	-13%	-30%	?
O=C(c1cnsn1)N1CCOc2ccc(C(O)C(c3ccccc3)c3ccccc3)cc2C1 (stereo not given)	.	.	-18%	-19%	-11%	.
Cc1ccccc1-c1ccc2ncnc(NCc3cccnc3)c2c1	3%	.	-22%	.	.	.
CC(=O)c1cn(CC(=O)Nc2ccccc2C)c2ccccc12	.	-68*	?	?	.	?
COc1cc(NC(=O)c2csc(C(O)c3ccc(C(C)(C)C)cc3)n2)cc(OC)c1OC (stereo not given)	.	20	.	.	.	.
Cc1ccc(C(C)NC(=O)/C(C#N)=C\c2c(C)[nH]c3ccccc23)cc1 (stereo not given)	-12%	-61*	-10%	.	.	-10%
Cc1ccc(Cl)cc1N(C)C(=O)c1noc2c1CCCCC2	.	-64*	-5%	-15%	-5%	.
SMILES	Giardia FBPA inh	HCMV antiviral	FMDV inh	VACV Venus inh	Vaccinia mCherry	HCV inh
S=C(NC1CCCCC1)N1CCOCCOCCN(C(=S)NC2CCCCC2)CCOCCOCC1	-3%	-78*	-13%	?	-21%	-17%
OCCC1CN(Cc2cnc(-c3ccc(Cl)cc3)nc2)CCN1C1CCCC1 (stereo not given)	1%	?	?	-20%	i	7.1µM*
Cc1cc(Nc2cccc(O)c2)c2cccc(Br)c2n1	.	-39	-23%	-9%	-16%	.
CCOCCCNC(=O)c1ccc(-n2c(-c3ccccc3)cc3c2CCCCC3)cc1	.	?	25%	-7%	1%	.
CN(C(=O)c1ccc(-c2nn(C)c(=O)c3ccccc23)cc1)C1CCCCC1	.	-38	22µM*	-27%	-26%	?
CCCCCSc1cc(OC)c(CCNC)cc1OC	0%	-24	0%	?	.	?
COc1cccc2sc(N(CCN(C)C)C(=O)/C=C/c3cccs3)nc12	0%	0	0%	.	.	?
Cc1ccc2c(C)c(C(=O)N3CCCCC3CO)oc2c1C (stereo not given)	16%	-1	-4%	.	.	?
CCSc1nnc(NC(=O)NC(C)(C(F)(F)F)C(F)(F)F)s1	0%	-67*	-15%	?	-21%	-14%
Cc1cccc(NC(=O)COc2ccc(Br)cc2/C=N/O)c1	1%	24	0%	-16%	i	35µM*
NC(=O)N/N=C/c1coc2ccc(O)cc2c1=O	-20%	-26	-19%	.	.	16%
c1cc(-c2nnc3sc(C4CCCCC4)nn23)ccn1	2%	-80*	-21%	.	.	-18%
N#Cc1cc2sc3nnc(-c4ccncc4)n3c2cc1C#N	0%	-62*	0%	?	-25%	?
CC1CCC(NC(=O)CCNC(=O)c2ccccc2)CC1 (stereo not given)	4%	-23	8%	.	.	15%
O=C(COC(=O)/C=C/c1cccc(F)c1)NC(=O)NC1CCCC1	.	-9	-20%	-16%	-13%	10%
COc1ccc2oc(=O)cc(CN3CCN(c4ccccc4F)CC3)c2c1	.	?	?	?	-24%	.
CCOC(=O)C1(CCOc2ccccc2)CCN(Cc2cccc(OC)c2)CC1	.	1	-42%	.	.	11µM*
COc1cc(CCC(=O)OCC(=O)Nc2sccc2C(N)=O)cc(OC)c1OC	.	-16	18µM*	-1%	-26%	13µM*
CCC(CC)C(=O)Nc1cccc(C(=O)Nc2ccc3c(c2)OCO3)c1	-3%	-38	41%	-4%	-18%	7.9µM*
C=CCNC(=O)c1onc(CSc2ccc(F)c(F)c2)c1C(=O)NCC=C	.	-66*	-12%	-4%	i	-26%
COc1ccc(C(=O)N(C)c2ccccc2C(=O)NCCc2ccccc2)cc1	3%	-97*	14%	-10%	-4%	?
Cc1ccc(C(CNS(=O)(=O)c2ccccc2)N2CCN(C)CC2)cc1 (stereo not given)	.	-14	18%	-25%	-21%	-14%

Compound activity (PubChem BioAssay)
